Records with an inconclusive call do not appear. A call without a number means that no potency is given here. Where a structure was tested more than once in an assay, its records may differ in their call. Active and inactive are the calls of the source. Unless noted, the call rests on the fitted dose curve; in most records, active means well fitted curve in the direction sought with a large enough effect in the repeat runs; inconclusive means weak or mixed curves; inactive means no such curve, though single readings can be large; an effect the other way counts as inactive or inconclusive.
Experiments:
[1] = qHTS assay to identify aromatase inhibitors - cell viability counter screen (AID 743084);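 further: cells stimulated with testosterone during compound exposure; nearly all actives have a fitted effect of over 55% in size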
[2] = target: Aryl hydrocarbon receptor (Homo sapiens) (UniProt P35869); experiment: qHTS assay to identify small molecule that activate the aryl hydrocarbon receptor (AhR) signaling pathway (AID 743085); further: nearly all actives have a fitted effect of over 15% in size; further: potency means the concentration at half of the fitted maximal effect;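 on activation: HG2L7.5c1 human HepG2 liver cells with stably integrated DRE-driven firefly reporter; series mostly up to about 70 µM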
Sequence of Aryl hydrocarbon receptor (Homo sapiens) (P35869 whole entry, looked up): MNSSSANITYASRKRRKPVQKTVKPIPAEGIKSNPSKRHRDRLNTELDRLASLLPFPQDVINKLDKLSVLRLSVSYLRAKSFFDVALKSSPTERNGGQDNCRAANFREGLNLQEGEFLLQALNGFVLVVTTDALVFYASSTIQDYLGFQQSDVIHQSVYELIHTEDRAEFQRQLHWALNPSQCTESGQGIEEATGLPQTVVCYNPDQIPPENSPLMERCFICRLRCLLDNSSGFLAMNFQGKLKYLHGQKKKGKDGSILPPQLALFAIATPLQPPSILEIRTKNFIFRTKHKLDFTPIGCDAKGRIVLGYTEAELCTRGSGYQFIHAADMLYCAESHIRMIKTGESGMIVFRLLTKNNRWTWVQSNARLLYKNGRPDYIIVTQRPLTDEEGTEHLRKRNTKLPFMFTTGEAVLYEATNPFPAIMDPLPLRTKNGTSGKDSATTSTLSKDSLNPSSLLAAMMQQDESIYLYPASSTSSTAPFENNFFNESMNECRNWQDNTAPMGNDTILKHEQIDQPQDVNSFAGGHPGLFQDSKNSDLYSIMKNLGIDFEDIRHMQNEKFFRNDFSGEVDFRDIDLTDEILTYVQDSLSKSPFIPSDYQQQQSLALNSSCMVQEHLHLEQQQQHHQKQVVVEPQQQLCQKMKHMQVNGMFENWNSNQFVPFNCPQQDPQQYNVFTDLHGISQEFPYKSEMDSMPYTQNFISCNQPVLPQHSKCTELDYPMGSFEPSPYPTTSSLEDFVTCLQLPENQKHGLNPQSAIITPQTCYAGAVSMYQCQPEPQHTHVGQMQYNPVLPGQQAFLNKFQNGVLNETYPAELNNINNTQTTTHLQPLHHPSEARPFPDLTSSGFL
Outline: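 Luminescence (ONE-Glo) from a dioxin-responsive-element luciferase reporter in HG2L7.5c1 HepG2 cells after 24 hr compound exposure at 37C; viability measured by CellTiter-Fluor fluorescence beforehand.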

[3] = qHTS assay to identify small molecule that activate the aryl hydrocarbon receptor (AhR) signaling pathway - cell viability counter screen (AID 743086);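 further: HepG2 liver cells carrying the AhR DRE luciferase reporter; series mostly up to about 70 µM; nearly all actives have a fitted effect of over 45% in size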
Outline: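 Cytotoxicity counter screen: CellTiter-Fluor signal (30 min, 37 C) in 4000 HepG2 cells/well carrying the DRE-luciferase reporter, following 24 h compound exposure at 37 C.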

[4] = target: Peroxisome proliferator-activated receptor gamma (Homo sapiens) (UniProt P37231); experiment: qHTS assay to identify small molecule agonists of the peroxisome proliferator-activated receptor gamma (PPARg) signaling pathway (AID 743094; active means well fitted activation curve with a large enough effect in the signal ratio in the repeat runs, not every such curve was filed as active; the % refers to the signal ratio)
Sequence of Peroxisome proliferator-activated receptor gamma (Homo sapiens) (P37231 whole entry, looked up): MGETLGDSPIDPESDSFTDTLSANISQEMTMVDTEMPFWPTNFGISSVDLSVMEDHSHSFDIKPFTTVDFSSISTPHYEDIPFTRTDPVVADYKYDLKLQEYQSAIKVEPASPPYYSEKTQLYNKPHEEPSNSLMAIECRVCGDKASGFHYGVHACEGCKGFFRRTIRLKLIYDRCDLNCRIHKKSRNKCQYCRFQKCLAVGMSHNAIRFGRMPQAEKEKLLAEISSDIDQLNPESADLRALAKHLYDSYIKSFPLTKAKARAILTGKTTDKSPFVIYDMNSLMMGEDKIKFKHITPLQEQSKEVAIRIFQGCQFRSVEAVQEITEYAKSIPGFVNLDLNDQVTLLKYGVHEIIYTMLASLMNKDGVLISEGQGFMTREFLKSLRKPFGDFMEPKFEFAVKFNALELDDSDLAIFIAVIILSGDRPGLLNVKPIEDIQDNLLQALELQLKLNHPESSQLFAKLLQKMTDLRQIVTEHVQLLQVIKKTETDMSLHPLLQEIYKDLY
Outline: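 Agonism was assessed in a beta-lactamase reporter system, HEK293H cells with a stably integrated UAS-bla construct under PPARg control; the 17 h treatment at 37C preceded a 1 h room-temperature FRET substrate read.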

[5] = target: Peroxisome proliferator-activated receptor gamma (Homo sapiens) (UniProt P37231); experiment: qHTS assay to identify small molecule antagonists of the peroxisome proliferator-activated receptor gamma (PPARg) signaling pathway (AID 743191; calls by dose curve; further: series mostly up to about 63 µM; nearly all actives have a fitted effect of over 30% in size)
Outline: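 Beta-lactamase reporter under UAS control in HEK293H PPARg-bla cells; compound treatment 17 h at 37C. Read-out: fluorescence intensity after 1 h room-temperature incubation with LiveBLAzer B/G FRET substrate.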

[6] = qHTS assay to identify small molecule antagonists of the peroxisome proliferator-activated receptor gamma (PPARg) signaling pathway - cell viability counter screen (AID 743194); further: nearly all actives have a fitted effect of over 55% in size
Outline: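 Viability was measured as CellTiter-Glo luminescence in GeneBLAzer PPARg UAS-bla HEK293H cells. These cells had been exposed 17 h at 37 C to compounds together with rosiglitazone at 50 nM final, with the beta-lactamase readout taken in the same wells.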

[7] = qHTS assay for small molecule agonists of the antioxidant response element (ARE) signaling pathway (AID 743202; active means well fitted activation curve with a large enough effect in the signal ratio in the repeat runs, not every such curve was filed as active; the % refers to the signal ratio)
Outline: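 Beta-lactamase reporter activity, read as fluorescence intensity, reflects ARE/Nrf2 pathway induction in HepG2 cells after 16 h compound exposure at 37 C; substrate loading was 2 h at room temperature.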

[8] = qHTS assay for small molecule agonists of the antioxidant response element (ARE) signaling pathway - cell viability counter screen (AID 743203; calls by dose curve; further: nearly all actives have a fitted effect of over 55% in size)
Outline: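 ATP content via CellTiter-Glo luminescence served as the viability measure. Cells: ARE-bla HepG2, 2,000 per well. Exposure: 16 hrs, 37C/5% CO2.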

[9] = qHTS assay for small molecule activators of the heat shock response signaling pathway - cell viability counter screen (AID 743209); further: nearly all actives have a fitted effect of over 50% in size
Outline: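 Compounds dissolved in DMSO were added to overnight-plated HSE-bla HeLa cells and left 5 h at 37 C. Cell viability was quantified by luminescence using CellTiter-Glo.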

[10] = qHTS assay for small molecule activators of the heat shock response signaling pathway (AID 743210; active means well fitted activation curve with a large enough effect in the signal ratio in the repeat runs, with a control signal flat, not every such curve was filed as active; the % refers to the signal ratio;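 further: HeLa cells with beta-lactamase reporter driven by heat shock elements; series mostly up to about 63 µM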)
Outline: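 Fluorescence from a cleaved B/G FRET substrate (2.5 h, room temp) reports HSE-driven beta-lactamase in HeLa cells treated 5 h at 37 C with DMSO-dissolved compounds.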

[11] = qHTS assay to identify small molecule agonists of the peroxisome proliferator-activated receptor delta (PPARd) signaling pathway - cell viability counter screen (AID 743211); further: nearly all actives have a fitted effect of over 55% in size
Outline: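 Viability was measured as CellTiter-Glo luminescence (30 min, room temperature) in the same wells as the beta-lactamase readout. GeneBLAzer PPARd UAS-bla HEK293H cells received compound after 5 h plating and were incubated 17 h at 37 C.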

[12] = target: Peroxisome proliferator-activated receptor delta (Homo sapiens) (UniProt Q03181); experiment: qHTS assay to identify small molecule agonists of the peroxisome proliferator-activated receptor delta (PPARd) signaling pathway (AID 743212; calls by dose curve)
Sequence of Peroxisome proliferator-activated receptor delta (Homo sapiens) (Q03181 whole entry, looked up): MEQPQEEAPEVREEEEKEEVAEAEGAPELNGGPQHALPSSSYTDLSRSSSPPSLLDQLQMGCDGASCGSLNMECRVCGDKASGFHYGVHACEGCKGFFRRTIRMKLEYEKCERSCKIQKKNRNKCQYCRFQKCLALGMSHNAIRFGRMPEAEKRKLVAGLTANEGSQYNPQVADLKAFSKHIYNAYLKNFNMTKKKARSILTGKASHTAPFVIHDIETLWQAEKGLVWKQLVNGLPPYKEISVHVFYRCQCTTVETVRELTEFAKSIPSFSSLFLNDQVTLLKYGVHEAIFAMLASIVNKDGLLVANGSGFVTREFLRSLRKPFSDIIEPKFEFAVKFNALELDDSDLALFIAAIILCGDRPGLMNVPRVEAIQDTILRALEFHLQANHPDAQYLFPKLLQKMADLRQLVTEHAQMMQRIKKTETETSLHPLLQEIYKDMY
Outline: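 Steps: seed PPARd-bla HEK293H cells; incubate 5 h, 37 C, 5% CO2; add compounds in DMSO; incubate, 37 C; add LiveBLAzer B/G FRET substrate; hold 2 h at room temperature; measure fluorescence.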

[13] = qHTS assay to identify small molecule antagonists of the peroxisome proliferator-activated receptor delta (PPARd) signaling pathway - cell viability counter screen (AID 743213); further: nearly all actives have a fitted effect of over 50% in size
Outline: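 PPARd-bla HEK293H cells (3000/well) got compound plus 300 nM L165041 agonist for 17 h at 37 C. Viability in the same wells came from CellTiter-Glo luminescence after 30 min at room temperature.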

[14] = target: Peroxisome proliferator-activated receptor delta (Homo sapiens) (UniProt Q03181); experiment: qHTS assay to identify small molecule antagonists of the peroxisome proliferator-activated receptor delta (PPARd) signaling pathway (AID 743215; active means well fitted inhibition curve with a large enough effect in the signal ratio in the repeat runs, not every such curve was filed as active; the % refers to the signal ratio;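 further: cells stimulated with agonist L165041 at 300 nM final during compound exposure; series mostly up to about 62 µM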)
Outline: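 Here, a reporter line (HEK293H, beta-lactamase under a UAS) measures PPARd signaling. Compounds are tested against agonist L165041 at 300 nM final concentration over 17 h at 37 C, with fluorescence read after substrate.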

[15] = qHTS assay to identify small molecule agonists of the farnesoid-X-receptor (FXR) signaling pathway - cell viability counter screen (AID 743218); further: nearly all actives have a fitted effect of over 45% in size
Outline: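 Quantitative HTS counter screen measuring ATP-based viability via CellTiter-Glo luminescence in HEK 293T cells carrying a UAS-driven beta-lactamase reporter, after 16 h compound exposure at 37 C.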

[16] = qHTS assay to identify small molecule antagonists of the farnesoid-X-receptor (FXR) signaling pathway - cell viability counter screen (AID 743221; active means well fitted cell-killing curve with a large enough effect in the repeat runs, not every such curve was filed as active; further: nearly all actives have a fitted effect of over 50% in size)
Outline: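 Cytotoxicity counter screen run in the FXR-bla reporter wells: HEK 293T cells exposed to compound with 50 uM (final) chenodeoxycholic acid for 16 h, 37 C, then viability measured by CellTiter-Glo luminescence after 30 min, room temperature.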

[17] = target: Bile acid receptor (Homo sapiens) (UniProt Q96RI1); experiment: qHTS assay to identify small molecule antagonists of the farnesoid-X-receptor (FXR) signaling pathway (AID 743217; active means well fitted inhibition curve with a large enough effect in the signal ratio in the repeat runs, not every such curve was filed as active; the % refers to the signal ratio)
Sequence of Bile acid receptor (Homo sapiens) (Q96RI1 whole entry, looked up): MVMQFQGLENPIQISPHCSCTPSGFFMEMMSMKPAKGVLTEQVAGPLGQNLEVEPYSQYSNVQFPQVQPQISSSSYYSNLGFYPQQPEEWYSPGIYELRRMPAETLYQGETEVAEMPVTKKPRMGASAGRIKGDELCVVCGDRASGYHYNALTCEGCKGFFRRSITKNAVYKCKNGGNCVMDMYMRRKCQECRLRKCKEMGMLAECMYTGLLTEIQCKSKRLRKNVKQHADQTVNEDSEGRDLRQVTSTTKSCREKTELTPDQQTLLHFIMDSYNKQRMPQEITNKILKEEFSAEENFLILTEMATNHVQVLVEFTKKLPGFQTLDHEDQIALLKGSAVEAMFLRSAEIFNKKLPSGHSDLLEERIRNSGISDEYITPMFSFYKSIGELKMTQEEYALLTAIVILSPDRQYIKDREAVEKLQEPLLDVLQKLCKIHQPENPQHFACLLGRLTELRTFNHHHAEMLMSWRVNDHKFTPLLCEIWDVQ
Outline: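 Test compounds are pin-transferred onto FXR-bla HEK 293T cells, then chenodeoxycholic acid is added at 50 uM final. After 16 h at 37 °C, LiveBLAzer B/G substrate is applied for 2 h at room temperature and fluorescence read.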

[18] = target: Bile acid receptor (Homo sapiens) (UniProt Q96RI1); experiment: qHTS assay to identify small molecule agonists of the farnesoid-X-receptor (FXR) signaling pathway (AID 743220; active means well fitted activation curve with a large enough effect in the signal ratio in the repeat runs, not every such curve was filed as active; the % refers to the signal ratio)
Outline: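 FXR-UAS-bla HEK 293T cells carrying a UAS-driven beta-lactamase reporter were plated for 5 h at 37C/5% CO2, then exposed to DMSO-dissolved Tox21 10K compounds for 16 h at 37C. A LiveBLAzer B/G FRET substrate was loaded for 2 h at room temperature before fluorescence reading.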

[19] = target: Vitamin D3 receptor (Homo sapiens) (UniProt P11473); experiment: qHTS assay to identify small molecule agonists of the vitamin D receptor (VDR) signaling pathway (AID 743222; calls by dose curve)
Sequence of Vitamin D3 receptor (Homo sapiens) (P11473 whole entry, looked up): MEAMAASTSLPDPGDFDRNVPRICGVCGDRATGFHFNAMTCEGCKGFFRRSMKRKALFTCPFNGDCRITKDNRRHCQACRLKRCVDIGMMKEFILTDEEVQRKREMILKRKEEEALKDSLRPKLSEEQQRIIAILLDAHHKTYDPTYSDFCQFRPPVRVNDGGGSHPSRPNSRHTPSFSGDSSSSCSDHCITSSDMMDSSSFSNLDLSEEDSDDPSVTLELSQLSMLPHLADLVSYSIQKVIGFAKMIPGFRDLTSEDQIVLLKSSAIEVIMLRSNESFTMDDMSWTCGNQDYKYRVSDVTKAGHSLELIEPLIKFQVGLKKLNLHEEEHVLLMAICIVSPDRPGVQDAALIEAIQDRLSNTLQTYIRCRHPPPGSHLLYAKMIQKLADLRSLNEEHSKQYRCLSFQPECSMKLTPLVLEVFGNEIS
Outline: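 Tox21 cell reporter format: VDR-bla line, 16 h compound exposure in 5% CO2 at 37C, then fluorescence intensity after 2 h with LiveBLAzer B/G FRET substrate.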

[20] = target: Vitamin D3 receptor (Homo sapiens) (UniProt P11473); experiment: qHTS assay to identify small molecule antagonists of the vitamin D receptor (VDR) signaling pathway (AID 743223; active means well fitted inhibition curve with a large enough effect in the signal ratio in the repeat runs, not every such curve was filed as active; the % refers to the signal ratio)
Outline: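 Antagonist mode: compound added to VDR-bla cells alongside agonist 1alpha,25-dihydroxyvitamin D3 (3 nM final), incubation 16 h at 37C. Read-out is LiveBLAzer FRET fluorescence, 2 h at room temperature.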

Compound | Potency [1] | Potency [2] | outcome [3] | outcome [4] | outcome [5] | outcome [6] | Potency [7] | outcome [8] | outcome [9] | Potency [10] | outcome [11] | outcome [12] | outcome [13] | Potency [14] | Potency [15] | Potency [16] | outcome [17] | outcome [18] | outcome [19] | outcome [20]
O=c1[nH]c(=O)n([C@H]2CCCO2)cc1F | inactive | inactive | inactive | inactive | inactive | inactive | inactive | inactive | inactive | inactive | inactive | inactive | inactive | inactive | inactive | inactive |  |  |  | 
O=C(O)c1cc(=O)c2c(OCC(O)COc3cccc4oc(C(=O)O)cc(=O)c34)cccc2o1 | inactive | inactive | inactive | inactive | inactive | inactive | inactive | inactive | inactive | inactive | inactive | inactive |  | inactive |  | inactive |  |  |  | 
CCCCCCCCCCCCOCCO | inactive | inactive | inactive | inactive | inactive | inactive | inactive | inactive | inactive | inactive | inactive |  | inactive |  | inactive | inactive |  |  |  | 
O=C(O)c1ccc2c(c1)C(=O)OC2=O | inactive | inactive | inactive | inactive | inactive | inactive | inactive | inactive | inactive | inactive | inactive |  | inactive |  | inactive |  | inactive | inactive | inactive | inactive
Cc1cccnc1 | inactive | inactive | inactive | inactive | inactive | inactive | inactive | inactive | inactive | inactive | inactive |  | inactive |  |  | inactive |  |  | inactive | inactive
CN(C)CCOCCN(C)C | inactive | 62.3 µM (active) and inactive | inactive | inactive | inactive | inactive | inactive | inactive | inactive | inactive | inactive | inactive |  | inactive | inactive |  | inactive |  | inactive | inactive
Fc1ccc(Br)cc1 | inactive | inactive | inactive | inactive | inactive | inactive | inactive | inactive | inactive | inactive | inactive |  | inactive |  | inactive | inactive |  |  | inactive | inactive
COc1ccc(Nc2ccccc2)c(C)c1 | inactive | inactive | inactive | inactive | inactive | inactive | inactive | inactive | inactive | inactive | inactive | inactive |  | inactive |  | inactive |  |  |  | 
CCCCCOC(C)=O | inactive | inactive | inactive | inactive | inactive | inactive | inactive | inactive | inactive | inactive | inactive | inactive | inactive | inactive | inactive | inactive | inactive |  | inactive | inactive
CCCCCCCCCCCCCCCO | inactive | inactive | inactive | inactive | inactive | inactive | inactive | inactive | inactive | inactive | inactive | inactive |  | inactive |  | inactive | inactive |  | inactive | inactive
CC(O)COCC(C)O (stereo not drawn) | inactive | inactive | inactive | inactive | inactive | inactive | inactive | inactive | inactive | inactive | inactive | inactive |  | inactive | inactive | inactive | inactive |  | inactive | inactive
CCCCC(CC)CO (stereo not drawn) | inactive | inactive | inactive | inactive | inactive | inactive | inactive | inactive | inactive | inactive | inactive | inactive | inactive | inactive |  |  | inactive |  | inactive | inactive
CCCCCCOCCO | inactive | inactive | inactive | inactive | inactive | inactive | inactive | inactive | inactive | inactive | inactive | inactive | inactive | inactive | inactive |  |  |  | inactive | inactive
C=CCNC(N)=S | inactive | inactive | inactive | inactive | inactive | inactive | inactive | inactive | inactive | inactive | inactive | inactive | inactive | inactive | inactive |  |  |  | inactive | inactive
Cc1cc(C)c(C)cc1C | inactive | inactive | inactive | inactive | inactive | inactive | inactive | inactive | inactive | inactive | inactive | inactive | inactive | inactive | inactive |  | inactive |  | inactive | 
Cc1ccc(S(N)(=O)=O)cc1 | inactive | inactive | inactive | inactive | inactive | inactive | inactive | inactive | inactive | inactive | inactive | inactive | inactive |  | inactive | inactive |  |  | inactive | inactive
COc1cc(Cc2cnc(N)nc2N)cc(OC)c1OC | inactive | inactive | inactive | inactive | inactive | inactive | inactive | inactive | inactive | inactive | inactive | inactive | inactive | inactive |  |  |  |  | inactive | inactive
C#CCN(C)Cc1ccccc1 | inactive | inactive | inactive | inactive | inactive | inactive | inactive | inactive | inactive | inactive | inactive | inactive | inactive | inactive |  | inactive |  |  |  | 
